Rows were chosen to be rich in hits. Some 8.9% of all compounds tested hit in one or more screens of this group.
MCF10A rereplic: inducers of DNA re-replication in MCF 10A breast cells. 350,000 compounds, 2.9% hits. Potency, µM (series often up to 46.1 µM), hits mostly activators. MCF 10A DNA re-replication, Hoechst nuclear intensity, 48 h. AID 624296; also: nearly all actives have a fitted effect of over 50% in size
KB-V1 MDR tox: KB-V1 MDR subline cytotoxicity | Potency, µM (series often up to 46.1 µM), most hits filed as cytotoxic | KB-V1 MDR cells viability, CellTiter-Glo, 72 h | AID 1347076 | 400,000 compounds, 3.4% hits; also: nearly all actives have a fitted effect of over 60% in size
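Drug-selected KB-V1 cells, grown in DMEM lacking phenol red with 10% FBS, receive compound titrations; after three days at 37 degrees C, surviving cell ATP is quantified by CellTiter-Glo luminescence and responses normalized and curve-fitted.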
SW480 rerep: inducers of DNA re-replication in SW480 colon cancer cells | Potency, µM (top dose mostly 46.1 µM), most hits filed as activators | AID 624297 | SW480 DNA re-replication, Hoechst DNA content imaging, 48 h | 340,000 compounds, 1.8% hits; also: nearly all actives have a fitted effect of over 55% in size
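First, 250 cells per well were seeded. Next, compound or vehicle (23 nL) was pinned in, plates sat 48 hr at 37 C. Finally Hoechst was added for 40 min before fluorescence scanning.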
KB-3-1 cytotox: KB-3-1 parental cell cytotoxicity; 400,000 compounds, 1.4% hits; Potency, µM (doses to about 46.1 µM), actives largely listed as cytotoxic; AID 1347075; KB-3-1 viability, CellTiter-Glo ATP luminescence, 72 h; also: nearly all actives have a fitted effect of over 60% in size
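Parental KB-3-1 viability, qHTS format: 72 h compound exposure, 37 °C; CellTiter-Glo; media-only wells and DMSO plates as controls; concentration-effect fits on corrected data.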
DRD3 antagonist: D3 dopamine receptor (human) antagonism; P35462; D3R cells, DiscoveRx beta-arrestin luminescence, antagonist mode; active compounds read low; max response, negative = inhibition, %; 360,000 compounds, 2.5% hits; AID 652054; in the data active = max response below about -50%; inconclusive = no clear call, values can overlap the other calls
Target sequence (P35462 whole entry, looked up): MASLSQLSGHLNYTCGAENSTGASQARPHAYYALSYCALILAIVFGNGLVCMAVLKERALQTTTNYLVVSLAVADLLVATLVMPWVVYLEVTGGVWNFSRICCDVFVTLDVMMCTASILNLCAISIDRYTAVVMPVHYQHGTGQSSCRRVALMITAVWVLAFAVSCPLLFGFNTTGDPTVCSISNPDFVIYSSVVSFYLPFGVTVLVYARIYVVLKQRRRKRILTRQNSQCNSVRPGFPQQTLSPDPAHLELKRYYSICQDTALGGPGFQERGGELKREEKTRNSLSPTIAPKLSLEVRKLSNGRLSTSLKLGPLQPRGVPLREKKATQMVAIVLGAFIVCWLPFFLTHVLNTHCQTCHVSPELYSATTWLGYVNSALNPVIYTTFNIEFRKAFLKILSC
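Cells expressing the human receptor were seeded at 1500 cells/well, incubated overnight at 37 degrees C in 5% CO2, then exposed to library compounds with dopamine controls for 90 minutes at 37 degrees C before luminescent detection.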
D3 ag: activates the human D3 dopamine receptor | P35462 | D3R DiscoveRx beta-arrestin cells, luminescence, 90 min | max activation, % | 410,000 compounds, 0.58% hits | AID 652048; in the data active = max activation above about 30%
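Agonist-mode cell screen: cells plated at 1500/well and incubated overnight at 37 °C, then exposed to library compounds for 90 min at 37 °C. Detection reagent was added for 30–60 min at room temperature, and luminescence was read.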
Numbers stand for hits; i = inactive; ? = inconclusive; nt = not tested or not shown; [ ] = remark or other dose. Unless noted, calls follow the shape of the dose curve; as a rule, active = well fitted curve in the direction sought with a large enough effect; inconclusive = small, poorly fitted or top-dose-only effect, or another doubt; inactive = no such curve, though single readings can be large; an effect the other way counts as inactive or inconclusive.

SMILES	MCF10A rereplic	KB-V1 MDR tox	SW480 rerep	KB-3-1 cytotox	DRD3 antagonist	D3 ag
O=C(c1ccccc1Br)N1CCn2c1nc1ccccc12	3.66µM	i	i	i	i	i
COc1ccc(C2C(=O)N(C3CCCCCC3)CC(=O)N2CCc2ccc(OC)c(OC)c2)cc1 (configuration not stated)	nt	nt	nt	nt	nt	i
CC(=O)Nc1cccc(-c2ccnc3c2CC(C)(C(=O)NCC2CC2)O3)c1 (configuration not stated)	nt	i	nt	12µM	i	i
CCS(=O)(=O)Nc1ccc(C2=NN(C(=O)c3ccco3)C(c3ccco3)C2)cc1 (configuration not stated)	9.2µM	?	?	3.7µM	i	i
CCOC(=O)c1ccc2c(c1)N(CC(=O)Nc1ccc(CC)cc1)C(=O)c1ccccc1S2	nt	?	nt	?	nt	i
Oc1ccc(C[C@H]2CN([C@@H](Cc3ccc(O)cc3)CN3CCC[C@@H]3CN3C(=S)NC[C@@H]3Cc3ccccc3)C(=S)N2CCc2ccccc2)cc1	nt	i	nt	?	-52.5	i
CCOC(=O)C1CCCN(C(=O)Cn2cccc2C(=O)c2ccccc2)C1 (configuration not stated)	i	i	i	i	i	i
COc1ccccc1NC(=O)Cn1c(=O)n(-c2cccc(Cl)c2)c(=O)c2c1c1cc(C)ccc1n2C	nt	i	nt	i	nt	i
CC(C)(c1cc(Br)c(O)c(Br)c1)c1cc(Br)c(O)c(Br)c1	?	i	i	i	i	30.2
CCOc1ccc(NC(=O)c2ccc(-c3cccc(Cl)c3C)o2)cc1	nt	i	nt	i	nt	i
COc1ccc(C(=O)COc2ccccc2C#N)cc1	16.4µM	i	i	i	i	i
Cc1oc(-c2ccc(C(=O)NCc3ccccc3F)cc2)nc1COc1ccccc1	nt	?	nt	i	nt	34
Brc1ccc(CN2CCN(c3ccccn3)CC2)s1	i	i	i	i	i	68
COc1ccccc1CN1CCN(S(=O)(=O)c2ccccc2)CC1	i	i	i	i	-68	i
Cc1ccc2nc(NC(=O)C3CCN(S(=O)(=O)c4cccnc4)CC3)sc2c1	i	?	i	?	i	i
COc1cccc(NC(=O)CCc2c(C)nc3ncnn3c2C)c1	nt	i	nt	i	nt	i
COc1ccc(S(=O)(=O)N2CCOc3ccccc32)cc1	4.6µM	i	5.8µM	i	i	i
COc1cc([N+](=O)[O-])cc(/C=N/NC(=O)c2ccc(C)nc2)c1O	14.6µM	?	nt	?	?	i
CCOC(=O)N1CCN(C(=O)CSCC(=O)Nc2nc(-c3ccc(OC)cc3)cs2)CC1	?	21µM	i	?	i	i
COc1ccc(Cl)cc1NC(=O)NCCc1c(C)nn(C)c1C	nt	i	nt	i	nt	i
O=C(Nc1ccc(NC(=O)c2sc3ccccc3c2Cl)cc1)c1ccco1	12µM	i	?	i	i	i
Cc1ccc(C)c(NC(=S)c2ccc3ccccc3n2)c1	i	i	i	?	i	i
COc1ccc(/C=N/NC(=O)c2[nH]c3ccc(Br)cc3c2-c2ccccc2)cc1	0.21µM	1µM	1.2µM	0.82µM	i	i
Cc1ccc(CNC(=O)c2cc3cc(C)ccc3n2C)cc1	nt	i	nt	i	nt	i
O=C(c1ccc(N2CCN(S(=O)(=O)c3ccccc3)CC2)c([N+](=O)[O-])c1)N1CCOCC1	i	3.66µM	i	i	i	i
SMILES	MCF10A rereplic	KB-V1 MDR tox	SW480 rerep	KB-3-1 cytotox	DRD3 antagonist	D3 ag
Cn1c2ccccc2c2cc(/C=N/NC(=O)c3cc(O)cc(O)c3)ccc21	?	?	i	i	i	i
Cc1ccc(-n2ncc3c(=O)[nH]c(SCC(=O)N4CCOCC4)nc32)cc1	25.9µM	i	i	i	i	i
CCCn1c2ccc(C)cc2c2n[nH]c(=S)nc21	i	i	15µM	i	i	i
COc1ccccc1NC1=C(Cl)C(=O)OC1OC(=O)c1ccco1 (configuration not stated)	?	i	?	i	i	i
Cc1ccc(-n2nc3c(N4CCC(C(=O)NC(C)c5ccccc5)CC4)nnc(C)c3c2C)cc1 (configuration not stated)	nt	i	nt	i	nt	i
O=[N+]([O-])c1cc(S(=O)(=O)C(F)(F)F)ccc1N1CCN(c2ccccc2)CC1	i	i	i	i	-53.7	i
CCN1CCc2c(sc(NC(=O)CSc3ccccc3)c2-c2nc3ccccc3s2)C1	nt	nt	nt	nt	nt	i
CCN(C(=O)c1cc2cc(Br)cc(OC)c2oc1=O)c1ccccc1	nt	i	nt	i	nt	i
CCN(CC)C(=O)c1ccc(S(=O)(=O)N2CCC(c3nc4ccccc4s3)CC2)cc1	?	7.31µM	i	20.6µM	i	i
Cc1nn(C)c2c1c(C(F)(F)F)cc(=O)n2Cc1ccc(Br)cc1F	nt	i	nt	i	nt	i
Cc1ccc(NC(=O)N2CCN(C)c3ncccc32)cc1C	nt	i	nt	i	nt	i
C=CCn1c2ccccc2c2n[nH]c(=S)nc21	i	?	i	i	i	i
O=C(NC1CCCC1)c1cccc(S(=O)(=O)N2CCCC2)c1	i	i	i	i	i	i
Cc1nc(N)ncc1-c1ccc2c(c1)OCO2	i	11.6µM	i	?	i	i
CC1CCC(C(C)C)C(OCC(O)CNC(C)c2ccccc2)C1 (configuration not stated)	16µM	21µM	i	?	i	i
COc1cccc(C2(C)NC(=O)N(CC(=O)c3cc(C)n(C4CC4)c3C)C2=O)c1 (configuration not stated)	i	16.4µM	i	i	i	i
COc1ccc(NC(=O)CN(C)C(=O)c2cccc(S(=O)(=O)N3CCCc4ccccc43)c2)cc1	i	i	i	i	i	i
CCOc1cc(C(=O)N2CC(=O)Nc3ccc(C)cc3C2c2ccccc2)cc(OCC)c1OCC (configuration not stated)	nt	?	nt	i	nt	i
CCCN(C(=O)CCc1nc(-c2ccccc2F)no1)c1ccc(CC)cc1	nt	?	nt	i	nt	i
O=C(C[n+]1cccc2cc(Cl)ccc21)c1ccc(Br)cc1	nt	i	nt	?	nt	nt
CCOC(=O)c1ccc(NC(=O)N2CCN(c3ccccn3)CC2)cc1	i	16µM	i	i	i	i
Cc1ccc(NC(=O)CN2C(=O)COc3ccc(S(=O)(=O)NC4CCCC4)cc32)c(Cl)c1	nt	i	nt	i	nt	i
CC1CCN(c2ccccc2NC(=O)c2ccc(N3CCOCC3)c([N+](=O)[O-])c2)CC1	16µM	i	i	i	i	i
CC(=O)Oc1ccc([C@@H]2COc3c(ccc4c3C=CC(C)(C)O4)C2)c(OC(C)=O)c1	i	i	i	?	i	38
O=C(CCC(=O)OCC(=O)c1cccc([N+](=O)[O-])c1)NC1CCCCC1	i	i	2.6µM	i	i	i

Screening results deposited in PubChem BioAssay by National Center for Advancing Translational Sciences (NCATS).
